About 83,000 compounds went through this panel and 20% of them were active in at least one assay; those are over-represented in the sample as a whole.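 Results are percent growth after 48 hours of single-concentration exposure. 100 means growth as in untreated cells, lower positive values show inhibition; negative values down to -100 show cell death.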 A number with no mark means an inactive call. Active and inactive are the calls of the source. The calls were made as follows: active = growth percent below 10; inactive = the rest.

For the first assay, the system named is OVCAR-5 ovarian. Briefly: NCI-60 one-dose screen, 48 h (100 = growth as untreated, 0 = no growth, -100 = all killed). The following applies: 10 µM unless noted.
Turning to `COc1ccc(-c2oc3cc(O)c(OC)c(O)c3c(=O)c2OC)cc1O`, the growth was 57%.
Turning to `c1ccc(-c2nnc(Nc3nnc(-c4ccccc4)s3)s2)cc1`, the growth was 100%.
In the case of `CCN1CCN(c2cc(-c3cn[nH]c3-c3cc(C)cc(OC)c3)nc(-c3cccnc3)n2)CC1`, the growth is 124%.
In the case of `CCCn1cnc2c1c(=O)n(CCCCC(C)=O)c(=O)n2C`, the growth is 110%.
For the compound `O=C1C2C3C=CC(O3)C2C(=O)N1Nc1ccccc1` (centres undefined), the growth was 97.4%.
The same measure, in the same setting: next, `O=C(Nc1ccncc1)C(=O)c1cn(S(=O)(=O)c2cccc(F)c2)c2ccccc12`: 73.9%; `COc1ccc(-c2csc(NC(=O)c3cc(OC)c(OC)c(OC)c3)n2)cc1`: 103%; `CCC1=C(c2ccc(OC)cc2)C(C)(C)Oc2cc(O)c(CN3CCCC3)cc21`: 81.9%.
Take `CCOc1nc(-c2ccccc2)cc2c(O)c(-c3nnco3)[nH]c(=O)c12`: the growth is 101%.
On the same count and under the same terms, as for `C=C1CC[C@@H]2[C@](C)(COC(C)=O)[C@H](OC(C)=O)CC[C@@]2(C)[C@@H]1CC(Nc1ccc(S(=O)(=O)Nc2cc(C)on2)cc1)C1=CCOC1=O` (some centres undefined), the figure is 52.2%; as for `COc1ccc(C2=NN(C(=O)c3cc(OC)c(OC)c(OC)c3)C(c3ccc(C#N)cc3)C2)cc1OC` (centres undefined), 58.8%.
With `O=C1/C(=N/O)CCc2ccccc21`, the growth is 108%.
For the compound `O=C(/C=C/c1cccnc1)NCCCCC1CCCN(C(=O)c2ccccc2)C1` (centres undefined), the growth was 96.1%.
Consider `COc1ccc(Nc2ccnc(NCCCNc3ccnc4cc(Cl)ccc34)n2)cc1`, for which the growth is -19.9% (active).
In the case of `COc1ccc2nc(NC(=O)c3cc(-c4ccc(F)cc4)n4nc(-c5ccccc5)cc4n3)sc2c1`, the growth was 85.6%.
For `COc1cc(/C=C/C(=O)N2CCN(C(=O)/C=C/c3ccccc3)CC2)cc(OC)c1OC`, the growth is 117%.
As to `O=C1C[C@@H]2/C(=C(O)\C=C\c3ccccc3)C(=O)C=C[C@@H]2O1`, the growth was 51.5%.
`COc1cc(/C=C/c2nnc(-c3cc(-c4ccccc4)n[nH]3)o2)cc(OC)c1OC`: the growth is 101%.
`O=[N+]([O-])c1ccc2c(c1)S(=O)c1cc([N+](=O)[O-])ccc1N2`: the growth was 95.3%.
On to `C/C(=C\CCc1ccoc1)CC/C=C(\C)CCCN1CCC(CO)CC1`, for which the growth is 76.4%.
Regarding `O=C1/C(=C/c2ccc([N+](=O)[O-])o2)Oc2ccc(Cl)cc21`, the growth is 46.1%.
The same measure, in the same setting: as for `COc1cc(C2NC(c3ccc(Cl)cc3)C(C)/C(=N/NC(N)=S)C2C)cc(OC)c1OC` (centres undefined), the figure is 98%.
Still for that read-out and setting: next, `CCC(CC)NCCCCCNc1cc(OC)cc2cccnc12`: 88.9%; `CCOc1nc(-c2ccccc2)cc2c(O)c(C(=O)n3nc(C)cc3C)[nH]c(=O)c12`: 106%.
With `O=C(/C(=N/O)S(=O)(=O)c1ccccc1)c1cccs1`, the growth was 118%.
Consider `COc1cc(C2NC(c3ccc(Cl)cc3)C(C)C(=NC(=O)c3cnccn3)C2C)cc(OC)c1OC` (centres undefined), for which the growth is 94.5%.
As to `COc1ccc2c(c1)C(=O)/C(=C/c1ccc([N+](=O)[O-])s1)O2`, the growth is 32.9%.
With `COc1cc(C(=O)/C=C/c2cccnc2Nc2ccccc2)cc(OC)c1OC`, the growth is -71.2% (active).
As to `CCCCn1c(Cc2ccc(Cl)cc2)nc2cc(OC)c(OC)cc2c1=O`, the growth is 93.5%.
`OCCOc1c(Cl)cc(Cl)cc1Cl`: the growth is 92.6%.
The same measure, in the same setting: as for `COc1ccc2nc3cc(Cl)ccc3c(N3CCN(c4ccnc(Nc5ccc(F)cc5)n4)CC3)c2c1`, the figure is 95%.
Consider `COc1ccc(-c2cc(Cc3cccs3)c(=O)n(Cn3ccc4ccccc43)n2)cc1`, for which the growth was 99.9%.
For the compound `CCc1[nH]nc(-c2ccc(OC)cc2)c1-c1ccccc1OCCN(CC)CC`, the growth is 92.6%.
With `COc1ccc(-c2cc(C(=O)Nc3nc4cc(C)c(C)cc4s3)nc3cc(-c4ccccc4)nn23)cc1OC`, the growth was 111%.
On the same count and under the same terms, next, `Nc1ccc2c3c(cccc13)-c1ccccc1-2`: 99.8%.
The same measure, in the same setting: as for `COc1cccc(-c2nnc(N)o2)c1`, the figure is 105%; as for `COc1cc2c(cc1OCCCOc1ccc(-c3cc4ccccc4c4ccccc34)cc1)N=C[C@@H]1CCCN1C2=O`, -69.5% (active).

For a further assay, the system named is OVCAR-4 ovarian. The assay is described as above. Conditions: 10 µM unless noted.
Turning to `COc1ccc(-c2oc3cc(O)c(OC)c(O)c3c(=O)c2OC)cc1O`, the growth was 65.6%.
Turning to `c1ccc(-c2nnc(Nc3nnc(-c4ccccc4)s3)s2)cc1`, the growth was 101%.
The same measure, in the same setting: next, `CCN1CCN(c2cc(-c3cn[nH]c3-c3cc(C)cc(OC)c3)nc(-c3cccnc3)n2)CC1`: 94%; `CCCn1cnc2c1c(=O)n(CCCCC(C)=O)c(=O)n2C`: 97.1%; `O=C1C2C3C=CC(O3)C2C(=O)N1Nc1ccccc1` (centres undefined): 102%.
Consider `O=C(Nc1ccncc1)C(=O)c1cn(S(=O)(=O)c2cccc(F)c2)c2ccccc12`, for which the growth was 67.2%.
Turning to `COc1ccc(-c2csc(NC(=O)c3cc(OC)c(OC)c(OC)c3)n2)cc1`, the growth was 96.8%.
With `CCC1=C(c2ccc(OC)cc2)C(C)(C)Oc2cc(O)c(CN3CCCC3)cc21`, the growth is 99.3%.
For the compound `CCOc1nc(-c2ccccc2)cc2c(O)c(-c3nnco3)[nH]c(=O)c12`, the growth was 51.5%.
For the compound `C=C1CC[C@@H]2[C@](C)(COC(C)=O)[C@H](OC(C)=O)CC[C@@]2(C)[C@@H]1CC(Nc1ccc(S(=O)(=O)Nc2cc(C)on2)cc1)C1=CCOC1=O` (some centres undefined), the growth is 68.2%.
Same read-out and setting: as for `COc1ccc(C2=NN(C(=O)c3cc(OC)c(OC)c(OC)c3)C(c3ccc(C#N)cc3)C2)cc1OC` (centres undefined), the figure is 62.1%.
On to `O=C1/C(=N/O)CCc2ccccc21`, for which the growth is 85.7%.
`O=C(/C=C/c1cccnc1)NCCCCC1CCCN(C(=O)c2ccccc2)C1` (centres undefined): the growth was 89.2%.
Regarding `COc1ccc(Nc2ccnc(NCCCNc3ccnc4cc(Cl)ccc34)n2)cc1`, the growth is 11.8%.
For `COc1ccc2nc(NC(=O)c3cc(-c4ccc(F)cc4)n4nc(-c5ccccc5)cc4n3)sc2c1`, the growth was 59.1%.
The same measure, in the same setting: as for `COc1cc(/C=C/C(=O)N2CCN(C(=O)/C=C/c3ccccc3)CC2)cc(OC)c1OC`, the figure is 97.1%; as for `O=C1C[C@@H]2/C(=C(O)\C=C\c3ccccc3)C(=O)C=C[C@@H]2O1`, 37.5%; as for `COc1cc(/C=C/c2nnc(-c3cc(-c4ccccc4)n[nH]3)o2)cc(OC)c1OC`, 100%.
Consider `O=[N+]([O-])c1ccc2c(c1)S(=O)c1cc([N+](=O)[O-])ccc1N2`, for which the growth is 100%.
Same read-out and setting: as for `C/C(=C\CCc1ccoc1)CC/C=C(\C)CCCN1CCC(CO)CC1`, the figure is 52.5%; as for `O=C1/C(=C/c2ccc([N+](=O)[O-])o2)Oc2ccc(Cl)cc21`, -48% (active).
Still for that read-out and setting: next, `COc1cc(C2NC(c3ccc(Cl)cc3)C(C)/C(=N/NC(N)=S)C2C)cc(OC)c1OC` (centres undefined): 87%; `CCC(CC)NCCCCCNc1cc(OC)cc2cccnc12`: 32.1%; `CCOc1nc(-c2ccccc2)cc2c(O)c(C(=O)n3nc(C)cc3C)[nH]c(=O)c12`: 100%.
Turning to `O=C(/C(=N/O)S(=O)(=O)c1ccccc1)c1cccs1`, the growth was 113%.
`COc1cc(C2NC(c3ccc(Cl)cc3)C(C)C(=NC(=O)c3cnccn3)C2C)cc(OC)c1OC` (centres undefined): the growth is 93%.
As for `COc1ccc2c(c1)C(=O)/C(=C/c1ccc([N+](=O)[O-])s1)O2`, the growth is -45% (active).
Still for that read-out and setting: as for `COc1cc(C(=O)/C=C/c2cccnc2Nc2ccccc2)cc(OC)c1OC`, the figure is -92.4% (active).
For the compound `CCCCn1c(Cc2ccc(Cl)cc2)nc2cc(OC)c(OC)cc2c1=O`, the growth is 71.1%.
For `OCCOc1c(Cl)cc(Cl)cc1Cl`, the growth is 98.1%.
Turning to `COc1ccc2nc3cc(Cl)ccc3c(N3CCN(c4ccnc(Nc5ccc(F)cc5)n4)CC3)c2c1`, the growth was 64.8%.
On the same count and under the same terms, as for `COc1ccc(-c2cc(Cc3cccs3)c(=O)n(Cn3ccc4ccccc43)n2)cc1`, the figure is 111%; as for `CCc1[nH]nc(-c2ccc(OC)cc2)c1-c1ccccc1OCCN(CC)CC`, 91.4%; as for `COc1ccc(-c2cc(C(=O)Nc3nc4cc(C)c(C)cc4s3)nc3cc(-c4ccccc4)nn23)cc1OC`, 106%.
`Nc1ccc2c3c(cccc13)-c1ccccc1-2`: the growth was 86.1%.
In the case of `COc1cccc(-c2nnc(N)o2)c1`, the growth was 97.9%.
Take `COc1cc2c(cc1OCCCOc1ccc(-c3cc4ccccc4c4ccccc34)cc1)N=C[C@@H]1CCCN1C2=O`: the growth is -77.1% (active).

These data come from PubChem BioAssay (NCI).
